FLuc counter: inhibits or activates purified firefly luciferase, miR-21 counter-screen; purified FLuc, Km substrates, luminescence inhibition; AID 588342; actives 6.9% (n = 360,000); Potency, µM (highest dose often 57.5 µM), for the others: top-dose activity change, negative = inhibition, actives largely listed as inhibitors;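 also: plate controls were vehicle for no effect and reference inhibitor for full effect; nearly all actives have a fitted effect of over 55% in size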
Target sequence (P08659 whole entry, looked up): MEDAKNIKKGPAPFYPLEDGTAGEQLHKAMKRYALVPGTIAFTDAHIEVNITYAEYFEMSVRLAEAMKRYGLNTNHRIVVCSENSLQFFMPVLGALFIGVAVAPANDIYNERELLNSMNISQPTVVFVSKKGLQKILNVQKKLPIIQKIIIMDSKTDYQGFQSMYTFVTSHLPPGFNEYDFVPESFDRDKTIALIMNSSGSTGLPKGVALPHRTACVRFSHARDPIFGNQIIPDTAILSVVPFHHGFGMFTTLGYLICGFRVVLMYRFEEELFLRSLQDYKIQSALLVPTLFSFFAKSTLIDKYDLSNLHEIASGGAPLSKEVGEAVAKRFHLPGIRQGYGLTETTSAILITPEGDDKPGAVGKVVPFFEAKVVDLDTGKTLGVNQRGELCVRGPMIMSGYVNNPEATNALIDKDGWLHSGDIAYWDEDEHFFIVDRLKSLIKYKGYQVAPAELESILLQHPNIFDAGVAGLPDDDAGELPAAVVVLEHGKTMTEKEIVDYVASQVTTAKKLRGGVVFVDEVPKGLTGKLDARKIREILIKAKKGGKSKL
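Purified P. pyralis luciferase, 10 nM final, with Km-level 10 uM D-luciferin and 10 uM ATP in 50 mM Tris acetate pH 7.5, 10 mM Mg acetate, 0.01% Tween-20, 0.05% BSA; 6-point qHTS titration about 60 µM downward; luminescence read.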
SMN2 splice enh: enhancers of SMN2 splice variant expression; HEK293 SMN2-luciferase splicing reporter, luminescence, 30-36 h; Potency, µM (doses to about 46.1 µM), inactives show at the highest dose activity change, positive = activation, most hits filed as activators; actives 2.8% (n = 210,000); AID 1458; also: % of control where 0% means no effect; nearly all actives have a fitted effect of over 55% in size
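HEK293 cells carry an SMN2 […]–luciferase reporter in which exon 7 inclusion puts luciferase in frame. Cells were plated 10-12 h before compound addition, then incubated 30-36 h at 37C. ONE-Glo luminescence was read; sodium butyrate at 4.5 mM final served as control.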
p53 reactivator: restores transcriptional activity of mutant p53 | H1299 p53-A138V BP100-luciferase reporter, luminescence, 24 h | Potency, µM (titrated, usually from 92.2 µM), for the others: at the highest dose activity change, positive = activation, most hits filed as activators | actives 0.063% (n = 320,000) | AID 504706; also: % of control where 0% means no effect; nearly all actives have a fitted effect of over 45% in size
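p53-null H1299 cells stably carrying temperature-sensitive p53-A138V and a BP100-luciferase reporter were pinned with compounds (4-point, 1:5 series) and held 24 hrs at 37 deg C. Luminescence was read 10 min after detection reagent.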
ELG1 genotoxic: inducers of genotoxicity in HEK293T ELG1-luciferase cells. AID 504466. HEK293T ELG1-luciferase reporter, luminescence, 16 h. Potency, µM (top dose mostly 46 µM), for inactives: at the top dose activity change, positive = activation, hits mostly activators. actives 1.3% (n = 330,000); also: % of control where 0% means no effect; nearly all actives have a fitted effect of over 60% in size
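Cells (2,000/well) expressing the ELG1-luciferase fusion are dosed by pin tool and kept 16 hr at 37 °C, 5% CO2. Signal comes from ONE-Glo luciferase reagent after 30 min at room temperature.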
Rab9 promoter act: activators of Rab9 promoter. AID 485297. actives 2.8% (n = 320,000). Huh7 Rab9 promoter-luciferase reporter, luminescence, 24 h. Potency, µM (highest dose often 9.22 µM), without a hit: at the top dose activation, negative = inhibition, usual class: activators; also: % of control where 0% means no effect; nearly all actives have a fitted effect of over 60% in size
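Luminescence from Amplite-detected luciferase (10 minutes, ambient) reports Rab9 promoter activation. Before that, stable Rab9-luciferase Huh7 cells (1500/well, reduced-serum OP-MEM I plus 10% FBS) were exposed to compound for 24 hours at 37C.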
NPC1 promoter act: activators of NPC1 promoter. Huh7 NPC1 promoter luciferase reporter, 24 h. Potency, µM (titrated, usually from 9.22 µM), for inactives: at the highest dose activation, hits mostly activators. actives 2.4% (n = 320,000). AID 485313; also: % of control where 0% means no effect; nearly all actives have a fitted effect of over 60% in size
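Cells: Huh7 expressing luciferase under the NPC1 promoter, 1500/well. Seeded 2 h, compound added, incubated 24 h at 37 °C. Luciferase reagent, 10 min ambient, then luminescence.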
Starred values were filed as active, the others as inactive; ? = inconclusive; nt = not tested or not shown; [ ] = another dose, or the depositor's remark. Only some compounds are listed: those with a hit (about 7.4% of all), similar ones and a draw of the others. Calls follow the shape of the dose curve; as a rule, active = well fitted curve in the direction sought with a large enough effect; inconclusive = small, poorly fitted or top-dose-only effect, or another doubt; inactive = no such curve, though single readings can be large; an effect the other way counts as inactive or inconclusive. Potency is read from the fitted curve at half-maximal effect.

SMILES	FLuc counter	SMN2 splice enh	p53 reactivator	ELG1 genotoxic	Rab9 promoter act	NPC1 promoter act
c1ccc(-c2ccc(-c3nccc4ccccc34)[nH]2)cc1	0.15µM*	nt	-5%	?	1µM*	?
O=C(NCCc1nc2ccccc2n1Cc1ccc(Cl)cc1Cl)c1ccco1	-10%	-11%	nt	nt	nt	nt
CCN(c1ccccc1)c1ncnc2c1cnn2-c1ccc(C)cc1C	-16%	nt	nt	nt	nt	nt
CS(=O)(=O)N1N=C(c2ccc(Br)cc2)CC1c1ccc2c(c1)OCO2 (centres undefined)	4.3µM*	25µM*	10%	?	0.63µM*	1.1µM*
O=C(N/N=C/c1ccc(F)cc1)c1ccc(OCc2ccccc2)cc1	0%	nt	-1%	0%	-1%	2%
Cn1ncc(Cl)c1C(=O)Nc1ccc2c(c1)OCO2	-10%	nt	?	13%	18%	17%
COc1ccc(CCCNC(=O)C2CCC(=O)N(CC3CCCCC3)C2)cc1 (centres undefined)	5%	nt	1%	-10%	10%	-8%
O=C(COc1cc2oc(=O)cc(-c3ccccc3)c2cc1Cl)NCc1ccccn1	-9%	nt	-12%	-6%	-3%	0%
COC(=O)CSc1nc(N)c2c3c(sc2n1)CCCC3	9.5µM*	nt	17%	13%	5%	1%
Cc1cc(OCc2nc(-c3ccc(NC(=O)c4cccnc4)cc3)no2)ccc1Cl	-3%	-5%	-1%	-4%	-11%	-1%
CSc1ccccc1OCc1cc(C(=O)N2CCCC(C)C2)no1 (centres undefined)	6.7µM*	nt	?	5.2µM*	1.4µM*	1.6µM*
CC(C)c1ccc2oc(-c3ccc(N)cc3)nc2c1	0.19µM*	nt	nt	?	0.56µM*	0.56µM*
CCc1nnc(NC(=O)c2cc(C)oc2C)s1	17µM*	nt	5%	18%	7%	-1%
C/C=C\C=C/C(=O)Nc1cccc(C2=NOC3(C2)C[C@H](C(N)=O)N(C(=O)CC)C3)c1 (some centres undefined)	19µM*	nt	7%	0%	3%	1%
O=C(NC(Cc1ccccc1)C(=O)O)NC12CC3CC(CC(C3)C1)C2 (centres undefined)	-1%	nt	nt	1%	-2%	6%
CCOc1ccc(N/C=C/C(=O)c2ccccc2)c([N+](=O)[O-])c1	0.12µM*	0.56µM*	16%	?	0.1µM*	0.1µM*
CCCCCC(=O)Nc1cc(S(=O)(=O)N2CCOCC2)ccc1Oc1ccc(OCC)cc1	6%	nt	1%	3%	-2%	-8%
COC(=O)c1c(C)oc2ccc(N(C(=O)Oc3ccccc3)S(=O)(=O)c3ccc(C(C)(C)C)cc3)cc12	2%	-29%	nt	nt	nt	nt
COC(=O)c1sc(-c2ccc(C(C)(C)C)cc2)cc1NC(=O)CCC(=O)O	1.5µM*	nt	10%	?	27%	24%
CC(C)CCNC(=O)CN1N=C(c2ccc(Cl)cc2)CCC1=O	1%	nt	-5%	-1%	-35%	0%
CN1CCN(c2ncnc3c2cnn3-c2ccc(Cl)cc2)CC1	0.95µM*	0%	14%	?	0.4µM*	?
CC(=O)c1ccc(S(=O)(=O)Nc2cccc(-c3ccc(N4CCCCCC4)nn3)c2)cc1	4.8µM*	nt	nt	nt	nt	nt
CCOCCn1c(COc2ccc(C)cc2)nc2ccccc21	?	?	?	9%	?	27%
COc1ccc(-c2nnc(SCc3ccccc3F)o2)cc1	1.5µM*	11µM*	?	1µM*	1.4µM*	1.3µM*
Cc1ccc(Cn2c(C)c(CNC(C)c3ccccc3)c(C(=O)O)c2C)cc1 (centres undefined)	-8%	2%	nt	nt	nt	nt
Cc1ccc(C)c(N2CCN(c3nc4c(S(=O)(=O)c5ccccc5)nnn4c4ccc(Cl)cc34)CC2)c1	3%	0%	nt	nt	nt	nt
O=C(Nc1ccccc1C(=O)N/N=C/c1ccco1)c1ccc(Cl)cc1	2.1µM*	1%	?	1%	2%	12%

Screening data as filed in PubChem.
